Records with an inconclusive call do not appear. Activity calls are given as the source filed them. Calls follow the shape of the dose curve; as a rule, active = well fitted curve in the direction sought with a large enough effect; inconclusive = small, poorly fitted or top-dose-only effect, or another doubt; inactive = no such curve, though single readings can be large; an effect the other way counts as inactive or inconclusive.
Assays:
NIH3T3 = experiment: qHTS assay to identify novel small-molecules to repurpose for Merkel cell carcinoma treatment (AID 1296009); conditions: MCC and control cell lines, CellTiter-Glo viability, 72 h; at 44.8 µM (top of the series) unless noted; also: nearly all actives have a fitted effect of over 60% in size
Summary of the method: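 Luminescence from CellTiter-Glo, read 10 min after addition at room temperature, reported viability following a 72 hr, 37 degree celsius treatment with NPC or MIPE compounds in titration; values normalized to plate controls.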

C33A = experiment: Primary qHTS to identify gynecologic anti-cancer compounds using libraries of approved drugs and bioactive compounds (AID 1345084); conditions: Gynecologic cancer cell panel viability, ATPlite luminescence, 48 h; series mostly up to 57.5 µM; also: % is scaled to controls: 0 for no effect and ±100 for the full control effect; nearly all actives have a fitted effect of over 55% in size
Summary of the method: (§1)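 In this quantitative HTS, cell killing is estimated from loss of ATP-dependent luciferase light. Cells see five compound concentrations over a 48 h exposure.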

CASKI = experiment: as above; conditions: Gynecologic cancer cell panel viability, ATPlite luminescence, 48 h; series mostly up to 57.5 µM
Summary of the method: as §1

Es-2 = experiment: as above; conditions: Gynecologic cancer cell panel viability, ATPlite luminescence, 48 h; series mostly up to 57.5 µM
Summary of the method: as §1

HeLa = experiment: as above; conditions: Gynecologic cancer cell panel viability, ATPlite luminescence, 48 h; series mostly up to 57.5 µM
Summary of the method: as §1

Hek293T = experiment: as above; conditions: Gynecologic cancer cell panel viability, ATPlite luminescence, 48 h, control line for the selectivity index; series mostly up to 57.5 µM
Summary of the method: as §1

CAOV3 = experiment: as above; conditions: Gynecologic cancer cell panel viability, ATPlite luminescence, 48 h; series mostly up to 57.5 µM
Summary of the method: as §1

COC1C=C([C@@H]2CC=C3[C@@]4(C)C(CC[C@]32C)[C@@]2(C)C=CC(=O)C(C)(C)C2C[C@H]4OC(C)=O)C(=O)O1 (stereo partly drawn)
inactive: outcome (NIH3T3) inactive [at 17.4 µM] | Potency (C33A) | Potency (CASKI) | Potency (Es-2) | Potency (HeLa) | Potency (Hek293T)

Cc1nnc(C(C)C)n1C1CC2CCC(C1)N2CCC(NC(=O)C1CCC(F)(F)CC1)c1ccccc1 (stereo not drawn)
inactive: Potency (C33A) | Potency (CAOV3) | Potency (CASKI) | Potency (Es-2) | Potency (HeLa)

CCOC(=O)c1ccnc(CNCC(=O)N(CC)CCN(C)C)c1
inactive: outcome (NIH3T3) | Potency (C33A) | Potency (CASKI) | Potency (Es-2) | Potency (HeLa) | Potency (Hek293T)

C[C@@H](OC(=O)/C=C/c1ccc(O)cc1)C1=C[C@]2(C=C[C@@H]3C(C(=O)O)=CO[C@@H](O[C@@H]4O[C@H](CO[C@@H]5O[C@H](CO)[C@@H](O)[C@H](O)[C@H]5O)[C@@H](O)[C@H](O)[C@H]4O)[C@@H]32)OC1=O
inactive: Potency (C33A) | Potency (CAOV3) | Potency (CASKI) | Potency (Es-2) | Potency (HeLa) | Potency (Hek293T)

CC1CCCC2OC2C(=O)c2c(O)cc(O)cc2CC(=O)O1 (stereo not drawn)
inactive: outcome (NIH3T3) | Potency (C33A) | Potency (CASKI) | Potency (Es-2) | Potency (HeLa) | Potency (Hek293T)

C=CC1(C)CC(O)C2(CCC3C(C)(C(=O)O)CCCC3(C)C2=O)C1 (stereo not drawn)
inactive: Potency (C33A) | Potency (CAOV3) | Potency (CASKI) | Potency (Es-2) | Potency (HeLa) | Potency (Hek293T)

CCCCNC(=O)[C@@H]1Cc2ccccc2N1C(=O)[C@@H](N)CC
inactive: Potency (C33A) | Potency (CAOV3) | Potency (CASKI) | Potency (Es-2) | Potency (HeLa)

COC1(CC(C)C)NC(=O)C(O)(Cc2ccccc2)NC1=O (stereo not drawn)
inactive: outcome (NIH3T3) | Potency (C33A) | Potency (CASKI) | Potency (Es-2) | Potency (HeLa) | Potency (Hek293T)

CC1(CCC(=O)O)C(=O)C=CC23CC4CC(OC4(C)C2O)C13 (stereo not drawn)
inactive: outcome (NIH3T3) | Potency (C33A) | Potency (CASKI) | Potency (Es-2) | Potency (HeLa) | Potency (Hek293T)

Nc1nonc1C(=Nc1ccc(F)c(Cl)c1)NO
inactive: Potency (C33A) | Potency (CAOV3) | Potency (CASKI) | Potency (Es-2) | Potency (HeLa) | Potency (Hek293T)

CCC(=O)NS(=O)(=O)c1ccc(-c2c(-c3ccccc3)noc2C)cc1
inactive: outcome (NIH3T3) | Potency (C33A) | Potency (CASKI) | Potency (Es-2) | Potency (HeLa) | Potency (Hek293T)

CC(C)NC[C@H](O)COc1ccc(CCOCC2CC2)cc1
inactive: outcome (NIH3T3) | Potency (C33A) | Potency (CASKI) | Potency (Es-2) | Potency (HeLa) | Potency (Hek293T)

CC1(C)CC[C@]2(C(=O)O)CC[C@]3(C)C(=CCC4[C@@]5(C)CCC(O[C@@H]6OC[C@H](O)[C@H](O)[C@H]6O[C@@H]6O[C@H](CO)[C@@H](O)[C@H](O)[C@H]6O)[C@@](C)(CO)C5CC[C@]43C)[C@@H]2C1 (stereo partly drawn)
inactive: Potency (C33A) | Potency (CAOV3) | Potency (CASKI) | Potency (Es-2) | Potency (HeLa) | Potency (Hek293T)

O=C(O)c1cc(O[C@@H]2O[C@H](CO[C@@H]3OC[C@@H](O)[C@H](O)[C@H]3O)[C@@H](O)[C@H](O)[C@H]2O)c2ccccc2c1O
inactive: Potency (C33A) | Potency (CAOV3) | Potency (CASKI) | Potency (Es-2) | Potency (HeLa) | Potency (Hek293T)

COC1CC(=O)C23C(=O)NC(CC(C)C)C2C(C)C(C)=CC3/C=C(\C)CCC1O (stereo not drawn)
inactive: Potency (C33A) | Potency (CAOV3) | Potency (CASKI) | Potency (Es-2) | Potency (HeLa)

C[C@@H]1O[C@@H](O[C@@H]2[C@@H](O)[C@H](O[C@@H]3[C@@H](O)[C@@H](O)[C@H](O[C@H]4[C@H](OC(=O)[C@]56CCC(C)(C)C[C@H]5C5=CCC7[C@@]8(C)C[C@H](O)[C@H](O[C@@H]9O[C@@H](C)[C@H](O)[C@@H](O)[C@H]9O)[C@@](C)(CO)C8CC[C@@]7(C)[C@]5(C)C[C@H]6O)O[C@H](C)[C@H](O)[C@@H]4O)O[C@H]3C)OC[C@H]2O)[C@H](O)[C@H](O)[C@H]1O (stereo partly drawn)
inactive: outcome (NIH3T3) inactive [at 9.27 µM] | activity change, negative = cytotoxicity (C33A) 1.27% [at 6.55 µM] | activity change, negative = cytotoxicity (CASKI) 0.934% [at 6.55 µM] | activity change, negative = cytotoxicity (Es-2) -4.41% [at 6.55 µM] | activity change, negative = cytotoxicity (HeLa) 3.33% [at 6.55 µM] | activity change, negative = cytotoxicity (Hek293T) 5.23% [at 6.55 µM]

CC1(C)C(=O)N2c3ccccc3[C@]3(CC(n4cnc5ccccc5c4=O)C(=O)O3)[C@H]2N1O (stereo partly drawn)
inactive: Potency (C33A) | Potency (CAOV3) | Potency (CASKI) | Potency (Es-2) | Potency (HeLa) | Potency (Hek293T)

C=C[C@@]1(C)CC(=O)C2[C@](C)(O1)[C@@H](OC(C)=O)[C@@H](O)[C@H]1C(C)(C)CCC[C@]21C (stereo partly drawn)
inactive: outcome (NIH3T3) inactive [at 9.27 µM] | activity change, negative = cytotoxicity (C33A) 11.6% [at 11.6 µM] | activity change, negative = cytotoxicity (CASKI) -3.47% [at 11.6 µM] | activity change, negative = cytotoxicity (Es-2) 1.29% [at 11.6 µM] | activity change, negative = cytotoxicity (HeLa) 4.53% [at 11.6 µM] | activity change, negative = cytotoxicity (Hek293T) -0.239% [at 11.6 µM]

C=CCc1ccc(O[C@@H]2O[C@H](CO)[C@@H](O)[C@H](O)[C@H]2O)c(OC)c1
inactive: outcome (NIH3T3) | Potency (C33A) | Potency (CASKI) | Potency (Es-2) | Potency (HeLa) | Potency (Hek293T)

C[C@@H]1O[C@@H](OC[C@H]2O[C@@H](OCC3CCC4CC3C4(C)C)[C@H](O)[C@@H](O)[C@@H]2O)[C@H](O)[C@H](O)[C@H]1O (stereo partly drawn)
inactive: Potency (C33A) | Potency (CAOV3) | Potency (CASKI) | Potency (Es-2) | Potency (HeLa) | Potency (Hek293T)

CCOC(=O)N1CCC(NCCNC(=O)c2ccccc2C)CC1
inactive: Potency (C33A) | Potency (CAOV3) | Potency (CASKI) | Potency (Es-2) | Potency (HeLa) | Potency (Hek293T)

Reference: PubChem BioAssay (NCATS)
